The campaign covered roughly 39,000 compounds. About 3,300 (8.5%) were called active. Shown is part of a subset that was picked to be rich in actives.

For the experiment, the system named is HepG2. As to the kind of experiment: cytotoxicity call (relative viability < 0.9). The conditions noted are these: 10 µM.
With `CNC(=O)C[C@H]1C[C@@H]2CN(S(=O)(=O)c3cccnc3)C[C@@H]2O1`, the cytotoxicity call is “inactive”.

For `C[C@@H]1CCCCO[C@@H](CN(C)CC2CCCCC2)[C@H](C)CN([C@H](C)CO)C(=O)c2cc(NC(=O)Nc3ccccc3)ccc2O1`, the cytotoxicity call is “active”.

Turning to `C[C@H](CO)N1C[C@H](C)[C@@H](CN(C)C(=O)C2CCCCC2)OCCCC[C@H](C)Oc2ccc(NC(=O)NC3CCCCC3)cc2C1=O`, the cytotoxicity call was “inactive”.

`C[C@H](CO)N1C[C@H](C)[C@@H](CN(C)Cc2ccncc2)OCCCC[C@H](C)Oc2ccc(NC(=O)C3CCCCC3)cc2C1=O`: the cytotoxicity call was “inactive”.

With `COc1ccc(NC(=O)N(C)C[C@@H]2Oc3ccc(NC(=O)CCCN(C)C)cc3C(=O)N([C@@H](C)CO)C[C@H]2C)cc1`, the cytotoxicity call was “inactive”.

For `CS(=O)(=O)N1C[C@H](NC(=O)c2cnccn2)[C@H]2OCCC[C@H]21`, the cytotoxicity call was “inactive”.

In the case of `Nc1ncnc2c1ncn2[C@H]1O[C@@H](CO)[C@H](O)[C@@H]1S`, the cytotoxicity call was “inactive”.

Take `Cc1ncsc1-c1ccc(CNC(=O)[C@@H]2C[C@@H](O)CN2C(=O)[C@H](C(C)C)N2Cc3ccccc3C2=O)cc1`: the cytotoxicity call is “inactive”.

Take `O=c1nc(NCCN2CCOCC2)cn[nH]1`: the cytotoxicity call is “inactive”.

As for `C[C@H](CO)N1C[C@H](C)[C@@H](CN(C)S(=O)(=O)c2cn(C)cn2)Oc2ccc(NC(=O)Cn3cnnn3)cc2CC1=O`, the cytotoxicity call was “inactive”.

Consider `COc1ccc(CN(C)C[C@H]2OCCCC[C@@H](C)Oc3ccc(NC(=O)c4ccncc4)cc3C(=O)N([C@@H](C)CO)C[C@@H]2C)cc1`, for which the cytotoxicity call is “inactive”.

With `Cc1ccccc1S(=O)(=O)N1C[C@@H](O)COC[C@@H]2O[C@@H](CC(=O)N3CCOCC3)CC[C@H]21`, the cytotoxicity call was “inactive”.

On to `COc1cc(C(=O)OCCN2CCCN(CCOC(=O)c3cc(OC)c(OC)c(OC)c3)CC2)cc(OC)c1OC`, for which the cytotoxicity call was “inactive”.

For `C[C@@H]1CN([C@H](C)CO)C(=O)Cc2cc(NC(=O)Cc3cn(C)c4ccccc34)ccc2O[C@H]1CN(C)Cc1ccc(-c2ccccc2)cc1`, the cytotoxicity call was “active”.

For `C[C@@H]1CN([C@H](C)CO)C(=O)c2cc(Br)cnc2O[C@H]1CN(C)C(=O)Nc1ccc(F)cc1`, the cytotoxicity call is “inactive”.

Turning to `O=C1CCC(c2ccc(O)cc2)CC1`, the cytotoxicity call is “inactive”.

As to `CCCCc1oc2ccc(NS(C)(=O)=O)cc2c1C(=O)c1ccc(OCCCN(CCCC)CCCC)cc1`, the cytotoxicity call is “active”.

With `C[C@@H]1CCCCO[C@H](CN(C)S(=O)(=O)c2cccs2)[C@H](C)CN([C@@H](C)CO)C(=O)c2cc(NS(=O)(=O)c3ccc(Cl)cc3)ccc2O1`, the cytotoxicity call was “active”.

Regarding `Cc1ccc(S(=O)(=O)Nc2ccc3c(c2)C(=O)N([C@H](C)CO)C[C@H](C)[C@@H](CN(C)S(=O)(=O)c2ccc(C)cc2)OCCCC[C@H](C)O3)cc1`, the cytotoxicity call is “inactive”.

`N#C/C(=C\c1ccc(O)c(O)c1)C(N)=O`: the cytotoxicity call is “active”.

As for `N[C@@H]1CC(=O)N(c2ccc(F)cc2)C1`, the cytotoxicity call was “inactive”.

In the case of `Cc1ccc(S(=O)(=O)N[C@@H]2CC[C@@H](CC(=O)N3CCC(Cc4ccccc4)CC3)O[C@@H]2CO)cc1`, the cytotoxicity call was “inactive”.

Regarding `C[C@@H]1CN([C@@H](C)CO)C(=O)c2cccc(NC(=O)C3CCOCC3)c2O[C@H]1CN(C)C(=O)Nc1ccc2c(c1)OCO2`, the cytotoxicity call is “inactive”.

Take `C[C@H]1CN([C@@H](C)CO)C(=O)c2cc(NC(=O)Cn3cnnn3)ccc2O[C@H]1CN(C)S(C)(=O)=O`: the cytotoxicity call is “inactive”.

Turning to `COc1ccc(CN(C)C[C@H]2OCCCC[C@H](C)Oc3ccc(NC(=O)Nc4ccc(OC)cc4)cc3C(=O)N([C@H](C)CO)C[C@@H]2C)cc1`, the cytotoxicity call was “active”.

Regarding `C[C@@H]1CN([C@H](C)CO)C(=O)c2cc(NC(=O)c3ccncc3)ccc2O[C@@H](C)CCCCO[C@H]1CN(C)S(=O)(=O)c1cn(C)cn1`, the cytotoxicity call was “inactive”.

Take `C[C@@H]1CN([C@@H](C)CO)C(=O)Cc2cc(NC(=O)Nc3ccc(F)cc3)ccc2O[C@@H]1CN(C)C(=O)Nc1ccc(C(F)(F)F)cc1`: the cytotoxicity call was “inactive”.

As to `COc1ccc(S(=O)(=O)N2C[C@H](O)COC[C@H]3O[C@@H](CC(=O)NCCCN(C)C)CC[C@@H]32)cc1`, the cytotoxicity call was “inactive”.

Take `C=CCOC(=O)[C@H]1[C@@H]2C(=O)O[C@@H](c3ccccc3)[C@@H](c3ccccc3)N2[C@@H](c2ccc(OCCOC(=O)[C@@H]3C[C@@H]4C(=O)NCC(=O)N4[C@@H]3c3cccc(OCCO)c3)cc2)[C@]12C(=O)Nc1ccccc12`: the cytotoxicity call was “inactive”.

For the compound `O=C1CSC(=Nc2nccs2)N1`, the cytotoxicity call is “inactive”.

With `COc1ccc(C(=O)NCc2ccc(OCCN(C)C)cc2)cc1OC`, the cytotoxicity call was “inactive”.

For `COc1cccc(NC(=O)N[C@@H]2C=C[C@@H](CC(=O)N3CCOCC3)O[C@@H]2CO)c1`, the cytotoxicity call is “inactive”.

For `C[C@@H]1CN([C@@H](C)CO)C(=O)c2cccc(NC(=O)CCCCCC(=O)Nc3ccccc3N)c2O[C@H]1CN(C)Cc1ccc(Cl)c(Cl)c1`, the cytotoxicity call is “inactive”.

Regarding `C[C@H]1CN([C@@H](C)CO)C(=O)c2cc(NC(=O)c3ccncc3)ccc2O[C@@H]1CN(C)S(=O)(=O)c1cccs1`, the cytotoxicity call was “inactive”.

Regarding `Cc1ccc(S(=O)(=O)Nc2ccc3c(c2)C(=O)N([C@@H](C)CO)C[C@@H](C)[C@@H](CN(C)Cc2ccccc2)OCCCC[C@H](C)O3)cc1`, the cytotoxicity call was “inactive”.

For `C[C@@H]1CN([C@H](C)CO)C(=O)c2cccc(NS(=O)(=O)c3ccccc3)c2O[C@H]1CN(C)S(=O)(=O)c1cccs1`, the cytotoxicity call is “inactive”.

On to `C[C@H]1CN([C@@H](C)CO)C(=O)c2cc(NC(=O)Nc3cccc4ccccc34)ccc2O[C@H]1CN(C)Cc1ccc(C(=O)O)cc1`, for which the cytotoxicity call is “inactive”.

For the compound `CC(C)NC(=O)Nc1ccc2c(c1)C(=O)N([C@@H](C)CO)C[C@@H](C)[C@H](CN(C)C(=O)Nc1ccc(F)cc1)OCCCC[C@@H](C)O2`, the cytotoxicity call is “inactive”.

Consider `NC(=O)CC1=NC(=O)CS1`, for which the cytotoxicity call is “inactive”.

As to `CCCOc1ccnc2c1c(=O)n(C)c(=O)n2C`, the cytotoxicity call is “inactive”.

Regarding `COc1ccc2c3c([nH]c2c1)[C@@H](CO)N(C[C@]13CCN(CC1)Cc1ccccc1)C(=O)CN1CCOCC1`, the cytotoxicity call was “inactive”.

Regarding `COc1ccc(C[C@@H](N)C(=O)N[C@@H]2[C@@H](O)[C@@H](n3cnc4c(N(C)C)ncnc43)O[C@@H]2CO)cc1`, the cytotoxicity call is “active”.

As for `C[C@@H]1CN([C@H](C)CO)C(=O)Cc2cc(NC(=O)CCC(F)(F)F)ccc2O[C@@H]1CN(C)Cc1ccc(-c2ccccc2)cc1`, the cytotoxicity call is “active”.

On to `CC(C)NC(=O)Nc1ccc2c(c1)C(=O)N([C@@H](C)CO)C[C@@H](C)[C@H](CN(C)Cc1ccc(C(F)(F)F)cc1)OCCCC[C@@H](C)O2`, for which the cytotoxicity call is “inactive”.

As for `NS(=O)(=O)C#Cc1ccccc1`, the cytotoxicity call was “active”.

On to `Cc1ccc(S(=O)(=O)N(C)C[C@@H]2Oc3c(NS(=O)(=O)c4cn(C)cn4)cccc3C(=O)N([C@@H](C)CO)C[C@@H]2C)cc1`, for which the cytotoxicity call was “inactive”.

On to `C[C@@H]1CCCCO[C@H](CN(C)Cc2ccc3c(c2)OCO3)[C@H](C)CN([C@H](C)CO)C(=O)c2cc(NC(=O)C3CCCCC3)ccc2O1`, for which the cytotoxicity call was “active”.

With `COCCOC(=O)N1C(=O)[C@@]2(c3cc(C#Cc4ccc(OC)cc4)ccc31)[C@H](C(=O)N1CCCCCCC1)[C@H]1C(=O)O[C@H](c3ccccc3)[C@H](c3ccccc3)N1[C@@H]2c1ccc(O)cc1`, the cytotoxicity call is “inactive”.

`O=C(CN1CCOCC1)N[C@H]1CC[C@@H](CCNC(=O)Nc2cc(F)ccc2F)O[C@H]1CO`: the cytotoxicity call was “inactive”.

For the compound `C[C@@H]1CCCCO[C@H](CN(C)Cc2ccc(C(F)(F)F)cc2)[C@@H](C)CN([C@H](C)CO)C(=O)c2cc(NS(=O)(=O)c3ccccc3)ccc2O1`, the cytotoxicity call is “inactive”.

Consider `COCCOC(=O)N1C(=O)[C@@]2(c3ccccc31)[C@H](C(=O)Nc1nc3ccccc3s1)[C@H]1C(=O)O[C@H](c3ccccc3)[C@H](c3ccccc3)N1[C@@H]2c1ccccc1OCCO`, for which the cytotoxicity call is “inactive”.

As for `COc1ccc(C(N)=S)cn1`, the cytotoxicity call is “inactive”.

`O=C1O[C@H](c2ccccc2)[C@H](c2ccccc2)N2[C@H]1[C@@H](C(=O)N1CCN(c3ncccn3)CC1)[C@]1(C(=O)Nc3ccc(C#CC4(O)CCCCCC4)cc31)[C@H]2c1ccc(OCCO)cc1`: the cytotoxicity call was “inactive”.

Regarding `CCOC(=O)CSc1nc(=O)cn[nH]1`, the cytotoxicity call is “inactive”.

As to `C[C@@H]1C=CNN1C(=O)c1cccnc1`, the cytotoxicity call was “inactive”.

On to `C[C@H](CO)N1C[C@H](C)[C@@H](CN(C)CC2CC2)Oc2ccc(NS(=O)(=O)c3cccs3)cc2CC1=O`, for which the cytotoxicity call is “inactive”.

For `COc1ccc(NC(=O)N(C)C[C@@H]2OCCCC[C@@H](C)Oc3ccc(NC(=O)CCC(F)(F)F)cc3C(=O)N([C@H](C)CO)C[C@@H]2C)cc1`, the cytotoxicity call is “inactive”.

For the compound `C[C@@H]1CCCCO[C@H](CN(C)Cc2ccc3c(c2)OCO3)[C@H](C)CN([C@H](C)CO)C(=O)c2cc(NC(=O)Nc3ccc4c(c3)OCO4)ccc2O1`, the cytotoxicity call was “active”.

The record behind these values is the antibiotic and cytotoxicity screens of Wong et al. (2023).
